Experimental data from PubChem BioAssay (NCI).
The panel holds about 83,000 compounds, 20% with a hit somewhere; the sample as a whole holds those more often.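 Cell lines were cultured in 96-well plates, exposed to a single compound concentration, and assessed for percent growth 48 hours later.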 A number with no mark means an inactive call. Active and inactive are the calls of the source. The calls were made as follows: active = growth percent below 10; inactive = the rest.

What was measured:
Assay in all cases: NCI-60 one-dose screen, 48 h (100 = growth as untreated, 0 = no growth, -100 = all killed)
Settings in all cases: 10 µM unless noted
[1] = test system: DU-145 prostate
[2] = test system: K-562 leukemia
[3] = test system: MALME-3M melanoma
[4] = test system: MDA-MB-231 breast
[5] = test system: RXF 393 renal
[6] = test system: SF-268 CNS
[7] = test system: SF-539 CNS
[8] = test system: UACC-257 melanoma
[9] = test system: M14 melanoma
[10] = test system: HCT-15 colon
[11] = test system: HT29 colon
[12] = test system: SNB-75 CNS
[13] = test system: SNB-19 CNS
[14] = test system: U251 CNS
[15] = test system: PC-3 prostate
[16] = test system: SK-MEL-5 melanoma
[17] = test system: UACC-62 melanoma
[18] = test system: LOX IMVI melanoma
[19] = test system: SK-MEL-28 melanoma
[20] = test system: SF-295 CNS

| Structure (SMILES) | growth [1] [%] | growth [2] | growth [3] | growth [4] | growth [5] | growth [6] [%] | growth [7] | growth [8] | growth [9] | growth [10] [%] | growth [11] | growth [12] | growth [13] | growth [14] [%] | growth [15] | growth [16] | growth [17] | growth [18] | growth [19] | growth [20] |
| --- | --- | --- | --- | --- | --- | --- | --- | --- | --- | --- | --- | --- | --- | --- | --- | --- | --- | --- | --- | --- |
| COc1ccc(Sc2[nH]c(C=O)c3ccccc23)cc1 | 74.6 | -0.59% (active) | 91.8% | 49.3% | 6.64% (active) | 78 | 64.9% | 91.4% | 76.6% | 63.1 | 19.4% | 6.71% (active) | 77.6% | 76.6 | 45% | 70.1% | 46.7% | 70.3% | 81.9% | – |
| COc1ccc(/C=C/C(=O)c2ccc(NC(=O)CSc3nnc(-c4ccc(Cl)cc4)n3-c3ccccc3)cc2)cc1 | 106 | 80.1% | 118% | 91% | 104% | 96.1 | 109% | 86.7% | 91.9% | 80.5 | 98.7% | 84.2% | 96.2% | 88.2 | 84.5% | 84.1% | 74.6% | 105% | 104% | – |
| CCCN(CCC)CC(O)COc1ccccc1C(=O)Nc1ccccc1 (stereo unspecified) | 96.8 | 22.3% | 62% | 96.5% | 52.5% | 73.8 | 77.3% | 61.5% | 69.3% | 72.8 | 71.3% | 56.2% | 94.6% | 60.4 | 70.2% | 53.3% | 48.1% | 56.8% | 65.2% | – |
| Cc1ccc2cc3c(NC(=O)c4cccnc4)nn(C)c3nc2c1 | 100 | 85.8% | 99.1% | 83.8% | 89.3% | 97.3 | 97.1% | 99.3% | 93.3% | 91.6 | 75.8% | 73.8% | 82.6% | 85.2 | 62.5% | – | 88.7% | 92.4% | 96% | 101% |
| COc1cc(C2CC(c3cccc(Nc4ccnc5cc(Cl)ccc45)c3)=NN2c2ccc(Cl)cc2)cc(OC)c1OC (stereo unspecified) | 75.1 | 11.2% | 44.5% | 67% | 62.1% | 51.9 | 43.3% | 57.1% | 25.4% | 54.2 | 76% | 62.4% | 85.9% | – | 51% | 34.2% | 9.05% (active) | 43.5% | 51.4% | 3.25% (active) |
| CCCc1n(Cc2ccc3ccccc3n2)cc[n+]1Cc1ccc2ccccc2c1 | 28.6 | 5.05% (active) | -27.3% (active) | -5.49% (active) | 3.02% (active) | 17 | 12.7% | -9.42% (active) | 3.06% (active) | 82 | 3.72% (active) | -6% (active) | 7.24% (active) | – | 5.35% (active) | -91.9% (active) | -46.7% (active) | -63.8% (active) | 9.91% (active) | 4.45% (active) |
| COc1ccccc1NC(=O)OCC12COCN1COC2 | 112 | 104% | 103% | 102% | 108% | 106 | 103% | 89.9% | 104% | 97.2 | 109% | 97.6% | 94.4% | 91.1 | 101% | – | 99.7% | 107% | 108% | 103% |
| COc1cc2nccc(Oc3ccc(NC(=O)C4(C(=O)Nc5ccc(F)cc5)CC4)cc3)c2cc1OC(=O)c1ccc(N)cc1 | 45.3 | -20.9% (active) | 26% | -1.25% (active) | -10.4% (active) | 29.4 | -1.2% (active) | 33.5% | 10.8% | 25.9 | 1.03% (active) | -34.6% (active) | 37.6% | – | 25.4% | 34% | 40.1% | -51.4% (active) | – | -74.6% (active) |
